# aSyn 5UTR act = Activators working through SNCA 5'UTR binding (MLPCN). alpha-synuclein 5'UTR reporter, activators screen. activity score, % (tested at 7.5 µM), hits read low. actives 7.1% (n = 300,000); in the data active = activity score below about -60%
# Hits are given with their value; – = inactive. A selection follows.
SMILES,aSyn 5UTR act
O=C(NC(=S)Nc1cc([N+](=O)[O-])ccc1Cl)c1ccccc1,-85
CC(C)Oc1cccc(C(=O)NC2=NCCS2)c1,-96
O=C(COc1ccccc1[N+](=O)[O-])Nc1cccnc1,-71.5
Cc1ccc2nc(NC(=S)NC(=O)c3ccc(OC(C)C)cc3)sc2c1,-107.4
C/C(=N\Nc1ccc(F)cc1F)c1ccc(Br)s1,-81
Cc1nnc(N/N=C/c2cccc(OCc3ccc(Cl)c(Cl)c3)c2)n1N,-83
COc1ccc(OC)c(C(=O)CC2OC(=O)c3ccccc32)c1 (stereo unspecified),-70
Cc1cc(C)n(-c2nnc3c4ccccc4n(C)c3n2)n1,-69
Cc1oc(C(C)(C)C)cc1C(=O)Nc1ccc2c(c1)OCCO2,-179
Cc1cccc(N2CCN(C(=S)Nc3ccc4nc(N5CCN(C)CC5)cc(C)c4c3)CC2)c1C,–
O=C(O)CCSc1ncnc2sc(-c3ccccc3)cc12,–
Cn1c(SCc2c(F)cccc2Cl)nnc1-c1cccs1,-83
CC1(C)Cc2nc3oc4c(=S)nc[nH]c4c3cc2CO1,-64
CNc1nc(-c2ccc(Cl)cc2)cs1,-204
COc1ccc(C2Nc3ccccc3C(=O)N2c2ccccc2)cc1CN1CCOCC1 (stereo unspecified),-70
O=C(Nc1ccc(NC(=O)C2CC2)cc1)c1cccs1,-169
COc1ccccc1NC(=O)Nc1nc2ccc(S(N)(=O)=O)cc2s1,-183
CCC(Oc1ccccc1)C(=O)Nc1ccc(-c2nnc(-c3ccco3)o2)cc1 (stereo unspecified),-97
CC(C)COc1ccc(-c2cc(C(=O)NN)[nH]n2)cc1,-83
Clc1ccc(/C=C/c2ncc[nH]2)c(Cl)c1,-169
CCC(=O)NC(c1ccc(C)cc1)c1ccc2cccnc2c1O (stereo unspecified),–
Cc1ccc(-c2nnc(Cc3ccc([N+](=O)[O-])cc3)o2)cc1,-119.7
Cc1ccc(C)c(C(=O)Nc2nc3ccccc3[nH]2)c1,-69.4
Cn1c(SCC(=O)c2ccc(F)cc2)nnc1-c1cnccn1,-62.7
CC(=O)c1cnc2cc(-c3ccccc3)nn2c1C,-167
SMILES,aSyn 5UTR act
Cc1cccc(-c2noc(C3CCCCC3)n2)c1,-150
CCCCOC(=O)c1ccc(NC(=O)c2c(Cl)ccc(Cl)c2OC)cc1,-66
O=C(/C=C/c1ccccc1)Nc1cccnc1Cl,-84.1
CC(C)Sc1nnc(Nc2ccccc2)s1,-178
CC(C)c1ccc2[nH]c3c(c2c1)[C@@H]1CCN2C(=O)CCC[C@H](C3)[C@H]12,-93
O=C(Nc1ccccc1Cl)C1Cc2ccccc2O/C1=N\O (stereo unspecified),-88
O=C(Nc1ccc2cccnc2c1)c1ccc(Br)cc1,-64.6
COc1cccc(C(=O)CSc2nnnn2C2CCCCC2)c1,-74
O=C(Nc1ccccc1Cl)c1ccccc1,-87
Cc1cc(NCCCn2ccnc2)n2ncc(-c3ccc(Cl)cc3)c2n1,–
Cc1cccc(NC(=S)NCc2ccccn2)c1,-77
CN(C)CC(CCC(CN(C)C)C(O)(c1ccccc1)c1ccccc1)C(O)(c1ccccc1)c1ccccc1 (stereo unspecified),–
O=C(NCCc1c[nH]c2ccccc12)c1cnccn1,-80
COCc1nc(-c2ccc(-c3ccccc3)nc2OC)no1,-100.3
Cn1c(NC(=O)c2ccc(F)cc2)nc2ccccc21,-103
Cc1ccc(S(=O)(=O)N(C(=O)c2ccncc2)c2ccc(OC(=O)c3ccncc3)c3ccccc23)cc1,-65
N#CC(=C1CCCC1)c1nc(-c2ccccc2)cs1,-187
COc1cccc2cc(C(=O)OC3CCN(C)CC3)c(=O)oc12,-88
Cc1cc(C)n(-c2nc(SCCN(C)C)c3c4c(sc3n2)CCCC4)n1,-71
CCS(=O)(=O)N1CCC(C(=O)Nc2ccc3c(c2)CCC3)CC1,-83.4
CN(C)c1ccc(N/C=C/C(=O)c2ccccc2)cc1,-65.0
c1ccc(-c2cn(CC3CCCCC3)nn2)cc1,-200
CC(C)c1cc(C(=O)NNC(=S)NC2CCCCC2)cs1,-86
Cc1ccccc1Nc1nc(N)nc(COC(=O)c2ccccc2)n1,-198
Cc1ccc2oc(Nc3nc(C)c(C)c(C)n3)nc2c1,-99
SMILES,aSyn 5UTR act
N#Cc1c(NC(=O)c2cnn3cccnc23)sc2c1CCCC2,-99
O=C(c1ccc2nc(Cc3cccc(Cl)c3)oc2c1)N1CCOCC1,-98.6
Cc1nc2ccc(NC(=O)c3ccc(Cl)s3)cc2s1,-238
Cc1ccc(C)c(N=Nc2nc3ccccc3n2C)c1,-202.4
COc1ccc(NC(=O)N2CCCC(c3nc(-c4ccc(C(C)C)cc4)no3)C2)cc1 (stereo unspecified),-164
O=C1NN(c2ccccc2)C(=O)/C1=C/c1coc2ccccc2c1=O,-138
C=CCn1c(NC(=O)c2ccc(C)cc2)nc2ccccc21,-111
CO/N=C/c1ccc(Oc2ccc(C)cc2)c([N+](=O)[O-])c1,-90
Cc1ccc(C(=O)Nc2ccccc2Cl)cc1,-129
Cc1sc(NC(=O)CN2CCCC2)nc1-c1ccc2c(c1)CCN2C(=O)c1cccc(F)c1,-69
Oc1cccc(/C=N\Nc2nncc(-c3ccccc3)n2)c1,-210.2
C/C(=N\NC(=O)c1ccc(Br)cc1)c1ccccc1,-158.0
COc1ccc(CN=C2NN=C(c3ccc(Cl)cc3)CS2)cc1,-103
O=C(Nc1nnc(C2CCCCC2)s1)c1ccco1,-178
Oc1ccc(/C=C/c2cnccn2)cc1,-171
O=C(CC(=O)c1ccccc1)Nc1ccccn1,-130
CC(C)C(=O)Nc1cccc(NC(=S)NC(=O)c2ccc3c(c2)OCO3)c1,-158
CC1(C)CC(=O)c2cc(N=C/C(C(=O)c3ccccc3)=C(\O)c3ccccc3)c(=O)oc2C1,-72.3
Cc1cc(C)c(S(=O)(=O)Nc2ccc3c4c(cccc24)CC3)c(C)c1,–
Fc1ccc(CSc2nnc(-c3ccco3)o2)cc1,-116.9
Cc1ccc(C(=O)NCCc2ccccc2)cc1,–
N#CC(=C1CCCC1)c1nc(-c2ccccc2O)cs1,-209
COc1cccc2cc(-c3ccnc(=S)[nH]3)oc12,-74
O=C(Nc1ccccc1)c1cc2n(n1)C(C(F)(F)F)CC(C1CC1)N2 (stereo unspecified),-168
CC(C)(C)C(=O)[C@H]1[C@H](c2ccccc2)[C@@]2(N=C(c3ccccc3)OC2=O)C2c3ccccc3C=NN21 (stereo partly specified),-83
SMILES,aSyn 5UTR act
Cc1ccc(SCCN2CCC(C)CCC2=O)cc1 (stereo unspecified),-153.3
Cc1ccc(S(=O)(=O)N(C)c2ccc(OCC(=O)Nc3nc(-c4ccccc4)cs3)cc2)cc1,-73
O=C(Nc1cnn(Cc2c(Cl)cccc2Cl)c1)c1ccc([N+](=O)[O-])cc1,-65
COc1ccc(-n2nc3ccccc3n2)cc1,-93
C=CCc1cccc(/C=C/c2cc(=O)c3ccccc3[nH]2)c1O,-71
Cc1ccc2cc3c(N)c(C(=O)N4CC(=O)Nc5ccccc54)sc3nc2c1,–
CC1CCc2cccc3c2N1c1cc(C#N)c(C#N)cc1O3 (stereo unspecified),–
COc1ccc(C(=O)/C=C/c2ccccc2OC)c(OC(=O)c2ccc([N+](=O)[O-])cc2)c1,-332
Cc1ccc(NC(=O)COc2ccc3c(c2)CCC3)nc1,-98.0
Cc1cc(NC(=O)c2cc(-c3ccco3)on2)nn1Cc1ccc(Cl)cc1,-71
CC(=O)Nc1ccc(NC(=O)c2cc(-c3cc(C)cc(C)c3O)n[nH]2)cc1,-108.2
Cn1cc(C(=O)Nc2ccccn2)c(=O)c2ccccc21,-113.7
C=C(C)CN(CC)C(=O)CCc1nnc(CCCc2ccccc2)o1,-150
O=C(NC(=S)Nc1ccccc1Cl)c1ccco1,-112
COc1cccc(NC(=O)C(=O)N2CCOCC2)c1,-172.8
O=C(Nc1ccc(OC(F)(F)F)cc1)c1cnc2n(c1=O)CCS2,-160
COC(=O)c1c(-c2cccnc2)csc1NC(=O)c1ccc2c(c1)OCO2,-76
Cn1c(SCC(=O)c2ccccc2)nnc1-c1ccccn1,-128.1
